In PubChem BioAssay (NCATS) one finds Potency data, which are given here for eleven molecules.

Each structure is given as a SMILES string. Records with an inconclusive call do not appear. Entries that show only a call come without a potency. The source made the active and inactive calls. The call rests on the fitted dose curve; in most records, active means well fitted inhibition curve with a large enough effect; inconclusive means small, poorly fitted or top-dose-only effect; inactive means no such curve, though single readings can be large or run the other way.

The subject of experiment [1] is Zika virus NS2B-NS3 protease (unlinked complex). As to the kind of experiment: Primary screen GU Rhodamine qHTS for Zika virus inhibitors: Unlinked NS2B-NS3 protease assay (AID 1347159). Further: nearly all actives have a fitted effect of over 60% in size. In outline: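 Percent inhibition derives from the 15-min fluorescence change (ex 480, em 540 nm), normalized to no-enzyme and no-inhibitor wells. Reactions contained 25 nM NS2B-NS3 complex and 1.5 microM substrate in 10 mM Tris-HCl pH 8.0.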

In experiment [2] the test system is Zika virus NS2B-NS3 protease (linked construct). As to the kind of experiment: Primary screen NINDS Rhodamine qHTS for Zika virus inhibitors (AID 1347160). Further: nearly all actives have a fitted effect of over 55% in size. In short, it runs like this:
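In 10 mM Tris-HCl pH 8.0 containing 0.01% Tween 20, linked NS2B-NS3 protease (25 nM final) is exposed to test compounds for 15 min. Cleavage of 1.5 microM Rhodamine110 substrate is tracked by fluorescence over 15 min.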
For orientation: Quantitative high-throughput screening tests each substance at several concentrations.

On to `NC1CCCCN(c2c(F)cc3c(=O)c(C(=O)O)cn(C4CC4)c3c2Cl)C1` (configuration not stated), for which the Potency entry in experiment [1] and in experiment [2] was “inactive” throughout.
In the case of `O=C(CCc1ccccc1)N1CCC(O)(Cn2cnc3cc(Cl)ccc3c2=O)CC1`, the Potency entry in experiment [1] and in experiment [2] was “inactive” in each case.
As to `CC(=O)OC1C[C@]2(C)C(O)CC(C)=C[C@H](OC(=O)c3ccc(O)cc3)C2[C@]1(O)C(C)C` (some centres not stated), the Potency entry in experiment [1] and in experiment [2] was “inactive” in each case.
Regarding `C/C=C(\C)C(=O)OCC1OC(OC2OC(COC(=O)/C(C)=C/C)C(OC3OC(CO)C(OC(=O)/C(C)=C/C)C(OC(=O)/C(C)=C/C)C3O)C(O)C2O)C(O)C(O)C1OC1OC(CO)C(OC(=O)/C(C)=C/C)C(OC(=O)/C(C)=C/C)C1O` (configuration not stated), the Potency entry in experiment [1] and in experiment [2] was “inactive” each time.
As for `Cc1cccc(S(=O)(=O)N2CCC[C@@H]2CCN2CCC(C)CC2)c1`, the Potency entry in experiment [1] and in experiment [2] was “inactive” each time.
Regarding `C[C@@H]1CN(Cc2ccccc2)C[C@H]1c1nc2c(cnn2C2CCOCC2)c(=O)[nH]1`, the Potency result in experiment [1] and in experiment [2] was “inactive” in each case.
Regarding `O=C(O)c1cc2cccc([N+](=O)[O-])c2[nH]1`, the Potency entry in experiment [1] and in experiment [2] was “inactive” throughout.
As for `CC1(C)CC2C(O)c3cocc3CC(C)(O)C2C1` (configuration not stated), the Potency result in experiment [1] and in experiment [2] was “inactive” in each case.
For the molecule `COC(=O)C1(C)c2[nH]c3ccccc3c2CCN1C(=O)CCl` (configuration not stated), the Potency entry in experiment [1] and in experiment [2] was “inactive” throughout.
For the molecule `C=CC[C@]12C[C@@H](OC)C(=O)C(OC)=C1O[C@@H](c1cc(OC)c3c(c1)OCO3)[C@@H]2C`, the Potency result in experiment [1] and in experiment [2] was “inactive” throughout.
Turning to `C[C@@H]1C(=O)O[C@H](C)[C@H]1CC(=O)[C@](C)(O)[C@H]1CC[C@@]2(O)C3=CC(=O)[C@@H]4C[C@@H](O)[C@@H](O)C[C@]4(C)C3CC[C@]12C` (some centres not stated), the Potency result in experiment [1] and in experiment [2] was “inactive” in each case.
